Experimental data reported in the supplement of paper PMC9433436.
± gives the standard deviation of the averaged measurements. The full ranking holds about 4,100 sequences; the median of “relative kcat/Km (krel) vs genomic leader AAAGAU” is about 1.7, and the highest 2% start at about 6.5. Many of the other results were omitted from the sample, so the highest values are more common in it than they were.

Biological target: T1, E. coli RNase P holoenzyme (M1 P RNA + rnpA protein) (UniProt P0A7Y8)
T1 sequence: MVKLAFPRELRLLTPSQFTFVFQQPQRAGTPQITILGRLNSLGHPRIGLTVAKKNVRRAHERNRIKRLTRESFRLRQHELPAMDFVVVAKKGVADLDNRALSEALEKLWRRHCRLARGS
Assay: relative kcat/Km (krel) vs genomic leader AAAGAU (relative (reference leader = 1)); higher = faster RNase P cleavage
Experimental: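 HTS-Kin: a pool of ptRNA-Met (21C construct) with all 4096 combinations of 5' leader nucleotides N(-6) to N(-1) was processed in vitro by E. coli RNase P (P RNA + rnpA/C5 protein) under multiple-turnover conditions at 37 C, pH 8, 17.5 mM MgCl2. Residual substrate was Illumina-sequenced at several fractions reacted, and relative kcat/Km (krel) was computed by internal competition kinetics, calibrated to the genomic leader (AAAGAU = 1). The listed hexamer is the varied N(-6)..N(-1) leader (DNA letters), and it sits between a fixed 5' stem-loop flank (GCAUGCACGAAAGUGCGUGCUAUGAA) and the mature tRNA-Met starting GGCUACGUAGCUCAGUUGG. Two technical replicates are averaged.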

[1] = fraction of substrate reacted: ~26-29% (28.66% repeat 1, 26.4% repeat 2)
[2] = fraction of substrate reacted: ~9-10% (9.79% repeat 1, 9.1% repeat 2)
[3] = fraction of substrate reacted: ~13-16% (15.68% repeat 1, 13.17% repeat 2)

Sequence	relative kcat/Km [1]	relative kcat/Km [2]	relative kcat/Km [3]
ACGACA	1.9 ± 0.45	1.74 ± 0.19	1.62 ± 0.86
ACCAAT	3.51 ± 0.8	2.48 ± 0.88	2.51 ± 0.89
GTCGTC	4.02 ± 1.6	3.09 ± 1.7	2.79 ± 0.12
ATTTTT	3.89 ± 1.3	2.48 ± 0.92	2.63 ± 0.22
GTCAAC	7.94 ± 3.1	4.47 ± 1.7	5.05 ± 1.3
GACTCC	5.61 ± 2	3.31 ± 0.62	4.26 ± 0.76
GTCCAA	7.96 ± 3	3.74 ± 1.3	4.92 ± 0.95
TTCGTC	6.81 ± 3.2	3.53 ± 1.4	4.55 ± 1
TGACTT	3.33 ± 1.3	1.97 ± 0.23	2.77 ± 0.65
TTCCAG	5.49 ± 1.9	2.51 ± 1.5	3.27 ± 0.64
CGTCAA	5.08 ± 1.4	1.61 ± 0.25	3.42 ± 0.92
GTCCTT	7.02 ± 2.8	3.67 ± 1	4.82 ± 0.56
AGTGTG	0.473 ± 0.33		
CTCTTA	6.21 ± 2.8	2.98 ± 0.098	4.69 ± 1.5
TCCTCT	6.72 ± 2.6	3.55 ± 1.7	4.68 ± 1
CTCATG	3.1 ± 0.052		1.28 ± 0.22
TACATA	6.5 ± 2.8	3.93 ± 2	4.55 ± 0.65
CCGCAG	1.14 ± 1.1		
GATGAG	0.577 ± 0.44		
CTCTAG	5.82 ± 2	3.37 ± 2.2	3.41 ± 0.89
TTGCAC	3.33 ± 0.78	2.41 ± 1.3	2.27 ± 0.05

Sequence	relative kcat/Km [1]	relative kcat/Km [2]	relative kcat/Km [3]
GTCCGA	8.22 ± 3.4	3.87 ± 0.72	5.56 ± 1
CACTTT	6.22 ± 2.4	3.33 ± 1.1	4.55 ± 0.76
ACCATA	3.64 ± 0.82	2.8 ± 1.8	2.2 ± 0.51
CTTTTA	3.18 ± 1.2	2.68 ± 0.65	2.79 ± 0.91
GCCCAC	5.93 ± 2.8	3.04 ± 0.041	4.04 ± 1.6
GCCTCC	5.33 ± 1.8	2.78 ± 1.2	3.32 ± 0.14
GGTTCA	1.26 ± 0.44	1.01 ± 0.77	0.431 ± 0.36
GCTTAA	3.64 ± 0.66	1.72 ± 1	2.36 ± 0.11
ATCCAT	7.14 ± 3.2	3.89 ± 0.97	4.72 ± 1.4
TGCAAT	1.9 ± 0.94	0.917 ± 0.7	1.18 ± 0.72
TCCCGA	7.64 ± 2.3	3.95 ± 1.4	4.81 ± 0.41
TCTTAT	8.21 ± 3.5	4.12 ± 1.9	5.44 ± 1.1
ACAGTT	1.3 ± 0.82	1.6 ± 1.2	1.27 ± 0.62
CGATGC	4.03 ± 1.4	2.88 ± 0.51	2.7 ± 1.8
GTCACA	7.01 ± 2.5	3.73 ± 1.8	4.78 ± 1.1
CGTCAC	6.77 ± 2	4.5 ± 2.1	5.37 ± 0.7
TCCGCT	3.65 ± 1.5	2.17 ± 0.033	2.55 ± 2
AGCTGG	0.572 ± 0.15		0.38 ± 0.056
TTAGAT	2.8 ± 1.2	1.88 ± 0.57	2.14 ± 0.17
TAAAGA	3.01 ± 1.7	1.01 ± 0.34	1.61 ± 0.79
TCAATT	2.3 ± 0.3	2.1 ± 1.1	1.92 ± 0.12

Sequence	relative kcat/Km [1]	relative kcat/Km [2]	relative kcat/Km [3]
GTATTT	5.37 ± 1.9	3.06 ± 2	3.71 ± 0.4
CCGTAC	5.69 ± 2.3	3.58 ± 1	4.22 ± 0.54
TCACAT	6.08 ± 2.7	3.6 ± 1.2	4.18 ± 0.55
GGATGG	0.8644 ± 0.0076		
CCAGTC	1.52 ± 0.37	2.41 ± 0.63	1.32 ± 0.76
CCTACA	1.9 ± 0.68	2.23 ± 1.1	1.82 ± 0.36
TCTACA	2.46 ± 1.1	1.43 ± 0.68	1.87 ± 0.44
TTTGGG	1.56 ± 1.5		
GCCTAC	6.1 ± 2.4	3.67 ± 1.2	4.5 ± 0.39
TTCCTT	7.59 ± 3.1	4.47 ± 1.3	5.24 ± 1.1
TACAAA	7.71 ± 3	3.89 ± 1.8	5.2 ± 0.41
CTCGCA	6.71 ± 2.1	4.01 ± 1.4	4.94 ± 0.48
GAGAAA	3.4 ± 0.98	2.38 ± 1.1	3.13 ± 0.99
TCCATT	7.33 ± 3.2	4.11 ± 1.2	4.85 ± 1.2
ATCAAC	5.86 ± 1.6	3.56 ± 1.5	4.05 ± 0.78
TTTAAA	5.35 ± 2.1	3.37 ± 1.6	3.88 ± 0.2
CAGGAG	0.626 ± 0.52	0.78 ± 0.77	
ACCAAG	2.7 ± 0.17		0.763 ± 0.21
AAGATT	2.06 ± 0.8	1.89 ± 0.21	1.82 ± 0.21
AACCGA	4.66 ± 1.2	2.67 ± 0.52	3.23 ± 0.34
